From PubChem BioAssay
Calls of active or inactive are those of the source.

Key:
[1] = tested on: Plasmodium falciparum Sir2 (PF13_0152, Sir2A); assay: pfSir2 binders on small-molecule microarrays, primary screen, biochemical, small-molecule microarray, 635 nm fluorescence (AID 1098); conditions: small-molecule microarray binding, fluorescence 635 nm; higher = more signal;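 note: score merges spot fluorescence intensity with its signal-to-noise ratio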
[2] = small-molecule microarray binders of probe aDKK1, primary screen, biochemical, biotinylated probe, 635/667 nm fluorescence (AID 1099); conditions: higher = more signal;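 note: score merges 667nm spot fluorescence with signal to noise across triplicate slides; reference of the scale not given here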
[3] = small-molecule microarray binders of probe aCHRDL2, primary screen, biochemical, biotinylated probe, 635/667 nm fluorescence (AID 1100); conditions: higher = more signal
[4] = splicing luciferase reporter signal modulators, primary screen, spliceosome inhibition project, cell-based, HEK293, splice +/- reporter (AID 1101); conditions: luminescence, 24 h, higher = more signal, called active from +8 up or from −8 down;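 note: HEK293 cells carrying a splicing-competent luciferase reporter gene; test concentration not given here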
[5] = target: Fibroblast growth factor 10 (Homo sapiens) (UniProt O15520); assay: FGF10 binders on small-molecule microarrays, primary screen, biochemical, small-molecule microarray, 635 nm fluorescence (AID 1102); conditions: FGF10 binding, fluorescence 635 nm, higher = more signal
Chain of Fibroblast growth factor 10 (Homo sapiens) (O15520 whole entry, looked up): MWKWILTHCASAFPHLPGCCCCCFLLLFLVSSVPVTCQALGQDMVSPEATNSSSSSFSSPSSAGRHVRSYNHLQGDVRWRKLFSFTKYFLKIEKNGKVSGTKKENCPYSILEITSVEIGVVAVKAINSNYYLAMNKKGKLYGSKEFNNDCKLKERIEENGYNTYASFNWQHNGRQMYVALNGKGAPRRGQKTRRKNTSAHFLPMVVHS

[6] = tested on: glycogen synthase kinase-3 (GSK3A per assay name; protocol says GSK3B); assay: GSK3 binders on small-molecule microarrays, primary screen, biochemical, small-molecule microarray, 635 nm fluorescence, GSK3A (AID 1103); conditions: small-molecule microarray binding, fluorescence 635 nm; higher = more signal; note: the record names both GSK3A and GSK3B
[7] = target: Epidermal growth factor receptor (Homo sapiens) (UniProt P00533); assay: EGFR binders on small-molecule microarrays, primary screen, biochemical, small-molecule microarray, 635 nm fluorescence (AID 1104); conditions: EGFR binding, higher = more signal;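 note: score merges 667 nm emission intensity with spot signal to noise over triplicate slides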
Chain of Epidermal growth factor receptor (Homo sapiens) (P00533 whole entry, looked up): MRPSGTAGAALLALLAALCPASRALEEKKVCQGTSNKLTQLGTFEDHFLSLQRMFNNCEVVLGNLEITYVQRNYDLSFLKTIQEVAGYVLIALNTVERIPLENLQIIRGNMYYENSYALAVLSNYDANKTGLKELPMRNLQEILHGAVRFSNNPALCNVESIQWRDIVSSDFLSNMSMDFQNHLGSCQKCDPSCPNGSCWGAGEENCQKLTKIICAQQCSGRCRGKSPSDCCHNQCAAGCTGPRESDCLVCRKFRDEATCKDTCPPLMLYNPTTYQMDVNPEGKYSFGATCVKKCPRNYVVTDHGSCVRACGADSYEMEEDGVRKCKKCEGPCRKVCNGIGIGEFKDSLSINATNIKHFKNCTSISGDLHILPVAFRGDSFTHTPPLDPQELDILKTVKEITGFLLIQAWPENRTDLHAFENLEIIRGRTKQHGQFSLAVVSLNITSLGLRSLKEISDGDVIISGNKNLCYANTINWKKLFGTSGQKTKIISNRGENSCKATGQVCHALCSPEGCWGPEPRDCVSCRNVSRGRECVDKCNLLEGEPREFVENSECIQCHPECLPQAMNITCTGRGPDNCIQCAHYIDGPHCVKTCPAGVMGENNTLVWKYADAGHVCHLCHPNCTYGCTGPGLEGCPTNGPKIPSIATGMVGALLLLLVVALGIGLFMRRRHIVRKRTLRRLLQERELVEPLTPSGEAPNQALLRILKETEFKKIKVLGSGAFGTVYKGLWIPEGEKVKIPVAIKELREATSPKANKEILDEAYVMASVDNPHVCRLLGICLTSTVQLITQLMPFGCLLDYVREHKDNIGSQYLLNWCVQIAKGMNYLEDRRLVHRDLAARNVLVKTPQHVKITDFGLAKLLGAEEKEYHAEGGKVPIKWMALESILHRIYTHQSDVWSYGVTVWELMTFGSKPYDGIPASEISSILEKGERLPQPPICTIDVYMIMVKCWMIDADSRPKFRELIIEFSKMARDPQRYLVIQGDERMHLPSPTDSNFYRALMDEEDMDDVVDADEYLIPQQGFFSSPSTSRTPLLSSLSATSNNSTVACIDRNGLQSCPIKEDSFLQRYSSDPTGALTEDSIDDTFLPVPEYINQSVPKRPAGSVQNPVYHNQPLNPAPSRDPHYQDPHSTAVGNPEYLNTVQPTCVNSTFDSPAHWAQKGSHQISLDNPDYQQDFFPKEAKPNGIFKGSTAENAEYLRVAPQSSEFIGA

[8] = target: Follistatin-related protein 3 (Homo sapiens) (UniProt O95633); assay: FSTL3 binders on small-molecule microarrays, primary screen, biochemical, small-molecule microarray, 635 nm fluorescence (AID 1105); conditions: FSTL3 binding, higher = more signal;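 note: score merges emission near 667 nm and signal to noise per printed spot across three slides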
Chain of Follistatin-related protein 3 (Homo sapiens) (O95633 whole entry, looked up): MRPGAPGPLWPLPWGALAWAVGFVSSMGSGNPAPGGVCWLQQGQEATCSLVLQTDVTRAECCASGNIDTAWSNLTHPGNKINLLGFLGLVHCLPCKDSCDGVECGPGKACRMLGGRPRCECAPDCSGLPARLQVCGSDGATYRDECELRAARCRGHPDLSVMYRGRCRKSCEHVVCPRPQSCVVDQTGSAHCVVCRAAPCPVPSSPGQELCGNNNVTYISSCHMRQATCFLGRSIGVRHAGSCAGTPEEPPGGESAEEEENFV

[9] = target: Dickkopf-related protein 1 (Homo sapiens) (UniProt O94907); assay: DKK1 binders on small-molecule microarrays, primary screen, biochemical, small-molecule microarray, 635 nm fluorescence scan (AID 1106); conditions: DKK1 binding, higher = more signal;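 note: score merges emission near 667 nm with signal to noise over three replicate slides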
Chain of Dickkopf-related protein 1 (Homo sapiens) (O94907 whole entry, looked up): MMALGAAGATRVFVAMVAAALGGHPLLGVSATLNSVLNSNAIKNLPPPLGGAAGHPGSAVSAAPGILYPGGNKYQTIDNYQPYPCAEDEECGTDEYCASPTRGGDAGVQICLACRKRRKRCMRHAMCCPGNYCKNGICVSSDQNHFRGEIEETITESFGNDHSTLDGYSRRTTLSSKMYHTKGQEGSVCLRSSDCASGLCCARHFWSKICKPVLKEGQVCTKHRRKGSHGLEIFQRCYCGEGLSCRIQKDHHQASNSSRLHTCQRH

[10] = tested on: Inhibin beta A chain (activin A); assay: INHBA (activin A) binders on microarrays, primary screen, biochemical, small-molecule microarray, 635 nm fluorescence scan (AID 1107); conditions: small-molecule microarray binding, higher = more signal;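 note: mouse activin A protein probed at 4.33 µg/mL on printed slides; score merges bound-protein fluorescence near 667 nm with spot signal-to-noise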

| SMILES | composite z-score [1] | composite z-score [2] | composite z-score [3] | z-score [4] | composite z-score [5] | composite z-score [6] | composite z-score [7] | composite z-score [8] | composite z-score [9] | composite z-score [10] |
| --- | --- | --- | --- | --- | --- | --- | --- | --- | --- | --- |
| NCCCCCCNC(=O)[C@H]1C[C@H]2C(=O)N[C@@H](Cc3ccccc3)C(=O)N2[C@H]1c1ccc(O)cc1 | 1.3 | 0.21 | 0.456 | -1.23 (inactive) | -0.0657 | 0.481 | 0.92 | 0.533 | 0.232 | 1.1 |
| C#CCNC(=O)[C@H](Cc1ccccc1)NC(=O)[C@@H](N=[N+]=[N-])C(C)C | 0.435 | -0.218 | -0.503 | 0.177 (inactive) | 0.18 | 0.596 | 0.398 | 0.335 | 0.654 | 0.554 |
| COc1ccc([Si](C)(C)[C@H]2[C@H](CCn3cc([C@H](O)c4ccccc4)nn3)O[C@@]3(C(=O)N(Cc4cccc(N5C(=O)c6cccc7cccc5c67)c4)c4ccccc43)[C@@H]2C)cc1 | 0.661 | -0.0526 | 0.837 | -0.762 (inactive) | -0.718 | -1.22 | -1.04 | -1.4 | -1.66 | -0.456 |
| C=CC[C@@]1(C(=O)N2CCCCC2)N=C(c2ccc(OCCCO)cc2)O[C@@H]1c1ccccc1 | 1.53 | 0.833 | 0.613 | 0.411 (inactive) | 0.497 | 1.29 | 0.0106 | -0.0325 | -0.717 | 0.823 |
| CCOC(=O)C1=C[C@@H](c2ccccc2)N(S(=O)(=O)c2ccc(C)cc2)[C@H]1c1cccc(Cl)c1 | 0.937 | 1.09 | 1.17 | -0.355 (inactive) | 0.839 | 1.27 | 0.448 | 1.17 | -0.0943 | -0.249 |
| CN(C)CCCNC(=O)[C@@]1(C)c2ccccc2C(=O)N(Cc2cc(C(F)(F)F)cc(C(F)(F)F)c2)[C@H]1c1ccc(CO)cc1 | 1.01 | 0.202 | 0.0634 | -1.24 (inactive) | -0.753 | -0.477 | -1.9 | -1.14 | -0.992 | -1.34 |
| O=C1c2ccccc2[C@](Cc2ccccc2I)(C(=O)NCCN2CCOCC2)[C@H](c2ccc(CO)cc2)N1Cc1ccccc1 | 1.21 | 1.05 | 0.345 | -0.825 (inactive) | 0.712 | 1.04 | 0.167 | 1.04 | 0.352 | 0.59 |
| COCCOC(=O)N1C(=O)[C@@]2(c3cc(C#CC4(O)CCCCCC4)ccc31)[C@H](c1ccccc1OCCO)N1[C@H](c3ccccc3)[C@H](c3ccccc3)OC(=O)[C@H]1[C@@H]2C(N)=O | 0.651 | 0.255 | 0.0813 | -0.349 (inactive) | 0.804 | 1.28 | 0.442 | 1.14 | 1.06 | -0.132 |
| CC(C)(C)OC(=O)CC[C@]1(C(=O)O)N=C(c2ccc(OCCCO)cc2)O[C@H]1c1ccccc1CN=[N+]=[N-] | 0.814 | 0.905 | 0.764 | 0.325 (inactive) | 0.253 | -0.138 | -0.554 | -0.507 | -0.134 | 0.923 |
| CC(C)CN1C(=O)[C@@]2(Cc3ccccc31)c1ccccc1C(=O)N(Cc1ccccc1C(F)(F)F)[C@H]2c1ccc(CO)cc1 | 0.957 | -0.0363 | 0.223 | -0.596 (inactive) | -0.621 | -1.59 | -0.478 | -0.676 | -1.05 | 0.731 |
| C[n+]1ccc(CCCO)cc1 | 0.365 | -0.0442 | 0.0977 | -0.164 (inactive) | 0.113 | -0.262 | -0.455 | 0.0584 | 0.457 | 1.57 |
| C=C(COC)/C(=C/C[C@@H](OC(=O)c1ccncc1)c1ccc(CO)o1)c1cnc2ccccc2c1 | 1.06 | -0.182 | -0.386 | 0.773 (inactive) | 1.59 | 1.35 | 1.59 | 1.57 | 1.2 | 1.87 |
| O=C1NCC(=O)N2[C@@H]1C[C@@H](C(=O)O)[C@H]2c1ccc(O)cc1 | 1.41 | -0.0052 | 0.128 | -0.22 (inactive) | 0.944 | 1.32 | -0.0519 | 1.37 | 1.78 | 0.571 |
| O=C1NC(=O)C2C1C=CC(C(O)c1c(F)cccc1Cl)N2Nc1ccccn1 (stereo not given) | 0.419 | 0.282 | 0.171 | 0.824 (inactive) | 0.48 | 0.198 | 0.409 | 0.262 | 0.465 | 1.13 |
| O=C1C[C@@](C(=O)NCC(F)(F)F)(c2ccc([N+](=O)[O-])cc2)[C@@H](c2ccc(CO)cc2)N1C1CCCCC1 | 1.65 | 0.74 | 0.843 | -0.684 (inactive) | 0.86 | 1.31 | 0.308 | 1.03 | 0.172 | 0.563 |
| COC(=O)C(CC#Cc1ccc2c(c1)[C@]1(C(=O)N2)[C@H](C(=O)O)[C@H]2C(=O)O[C@H](c3ccccc3)[C@H](c3ccccc3)N2[C@@H]1c1ccccc1OCCO)C(=O)OC | 1.58 | 0.485 | 0.327 | 0.78 (inactive) | 1.19 | 1.31 | 0.384 | 1.06 | 0.337 | 0.194 |
| CCCCN1CC=CC23O[C@@H]4C=CCOC(=O)[C@@H]4[C@H]2C(=O)N(C(C)CO)[C@@H]3C1=O (stereo not given in full) | 1.1 | 0.198 | 0.774 | 0.408 (inactive) | -0.291 | -1.44 | -1.21 | -1.22 | -1.14 | 0.286 |
